KLK7 zymogen act – proKLK7 zymogen activators, primary screen, biochemical, fluorescence intensity; 370,000 compounds, 0.9% hits; AID 652039, 2013; purified proKLK7, EDANS-DABCYL substrate fluorescence; 100% is mature enzyme control, 0% vehicle; Kallikrein-7 (Homo sapiens), P49862; activation, % at 7 µM;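 active = activation above the mean of all tested compounds plus 3 SD, computed per campaign excluding outliers beyond control limits, cut at about 13% in these data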
Target sequence (P49862 whole entry, looked up): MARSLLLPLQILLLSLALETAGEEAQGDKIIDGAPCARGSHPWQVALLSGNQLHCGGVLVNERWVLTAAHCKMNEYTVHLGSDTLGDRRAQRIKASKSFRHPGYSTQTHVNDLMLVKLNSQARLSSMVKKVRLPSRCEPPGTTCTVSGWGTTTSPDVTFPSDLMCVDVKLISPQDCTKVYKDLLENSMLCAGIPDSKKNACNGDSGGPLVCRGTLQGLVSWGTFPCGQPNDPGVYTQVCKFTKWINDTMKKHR
rCAG RNA binder – binders of r(CAG) RNA repeats, primary screen, biochemical, fluorescence; r(CAG) RNA repeat, TO-PRO-1 dye displacement fluorescence; inhibition, % at 3 µM; 370,000 compounds, 1.3% hits;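 active = inhibition above the plate cutoff, the mean of all test compounds on that plate plus 3 SD, cut at about 35% in these data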;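 also: 0% = DMSO alone and 100% = 100 µM mitoxantrone as full dye displacement; higher means more dye released from RNA so lower well fluorescence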
ADAM10 inh – human ADAM10 inhibitors, primary screen, biochemical, QFRET, HTS. Disintegrin and metalloproteinase domain-containing protein 10 (Homo sapiens), O14672. recombinant ADAM10, EDANS/DABCYL FRET peptide cleavage, 3 h. inhibition, % at 7 µM. 370,000 compounds, 0.62% hits;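 active = inhibition above a per-campaign cutoff equal to the mean of compounds falling between control-based bounds plus 3 SD, cut at about 20% in these data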;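 also: 0% = DMSO wells while the 100% control is not disclosed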
AHR act – AHR activators, primary screen, cell-based, luminescence, luciferase reporter, human | Aryl hydrocarbon receptor (Homo sapiens), P35869 | AHR-responsive luciferase reporter cells | activation, % at 5 µM | 320,000 compounds, 2.5% hits | AID 2796, 2010; in the data active = activation above about 47%;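 also: 0% = vehicle wells and 100% = reference agonist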
ADAM17 inh – ADAM17 inhibitors, primary screen, biochemical, QFRET. recombinant ADAM17, EDANS/DABCYL FRET peptide cleavage. inhibition, % at 6.95 µM. 370,000 compounds, 0.83% hits. AID 720648, 2013;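 active = inhibition above the mean of compounds lying between control limits plus 3 SD, set per campaign, cut at about 8.5% in these data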;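 also: 0% = DMSO-only wells as the low control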
GRIN3A LBD mod – binders of NR3A ligand-binding domain, primary screen, biophysical, differential scanning fluorimetry, uHTS | Tm shift relative to glycine control, % at 25 µM | AID 1259313, 2017 | 340,000 compounds, 2.5% hits | NR3A LBD differential scanning fluorimetry, Tm shift; 0% = protein alone, 100% = glycine-bound protein;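 active = melting temperature shift of at least 10% of the positive control shift, at one fixed dose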
The depositor's hits bear a star; i = inactive; x = not tested or not shown. Rows were chosen to be rich in hits. Some 7% of all compounds tested hit in one or more screens of this group.

SMILES	KLK7 zymogen act	rCAG RNA binder	ADAM10 inh	AHR act	ADAM17 inh	GRIN3A LBD mod
Cc1cc2nc(-c3cccnc3SCC(=O)NC3CC3)[nH]c2cc1C	0.5	0.6	-128.4	54.7*	-36.6	x
CCC(C)[C@H](NC(=O)OC(C)(C)C)C(=O)N[C@@H](Cc1ccccc1)C(=O)OC (stereo partly drawn)	-0.6	-1.9	-4.4	x	-0.8	x
Cc1ccc(CNC(=O)Cn2c(=O)n(CC(=O)N3CCCCC3)c(=O)c3sccc32)cc1	0.5	-4.0	2.1	-0.7	-5.1	2.3
c1ccc2sc(Nc3nc4cc5c(cc4s3)OCO5)nc2c1	-7.6	26.9	-270.8	137.3*	-94.8	8.2
O=C(C[n+]1cc(Br)cc2ccccc21)c1ccc(Cl)cc1	-1.2	10.0	0.9	72.6*	-5.5	-5.1
CCOC(=O)c1c(C)[nH]c(C(=O)N/N=C\c2ccccc2O)c1C	-5.8	4.2	-51.3	5.1	-5.3	17.5*
CCN(CC)CCN(C(=O)c1ccc(S(=O)(=O)N(CC)c2ccccc2)cc1)c1nc2c(OC)ccc(OC)c2s1	1.2	1.2	3.4	38.1	2.4	11.9*
NC(=O)c1ccccc1NC(=O)c1ccccc1Cl	-0.9	4.5	2.6	-0.3	-2.1	-5.1
Cn1c(N)c(C(=O)CSc2nn(-c3ccc(F)cc3)c(=S)s2)c(=O)n(C)c1=O	-0.3	2.8	-5.6	0.2	-2.1	31.3*
CCS(=O)(=O)Nc1cccc(-c2nc3cccnc3s2)c1	-1.2	0.9	-18.8	75.6*	-6.5	-0.5
Cc1onc(-c2ccccc2Cl)c1C(=O)OCC(=O)Nc1ccc2c(c1)OCO2	-0.1	-2.6	-3.4	55.8*	-1.1	-6.5
Cc1cc(N2CCN(S(C)(=O)=O)C[C@@H]2C)ccc1N1CCN(Cc2ccccc2)[C@@H](C)C1	1.4	2.9	-7.9	x	-1.6	x
CC(=O)c1sc(NS(=O)(=O)c2ccc(C)cc2)nc1C	0.1	9.3	-1.7	1.3	1.9	-0.8
COc1ccccc1C(=O)Nc1ccc(S(=O)(=O)Nc2onc(C)c2C)cc1	0.1	13.2	9.1	-2.1	0.5	-1.0
Cc1ccc(S(=O)(=O)N2CCCCC2)cc1NC(=O)Cc1cccs1	0.0	3.7	1.5	3.3	2.5	-0.2
CC(C)CC(C)NNC(=O)c1cc2ccccc2[nH]1 (stereo not drawn)	0.1	0.5	-6.7	13.7	-3.0	-1.1
COc1ccc(NC(=O)CCCNS(=O)(=O)c2ccc3[nH]c(=O)oc3c2)cc1OC	0.0	2.8	-6.1	x	-4.1	x
COc1ccc(C(=O)Nc2ccc(NC(=O)c3cccs3)c(OC)c2)cc1Cl	-16.8	9.7	-80.7	2.2	-34.5	33.2*
COc1cc(/C=N/NC(=O)c2cc(-c3cccn3C)n[nH]2)cc(OC)c1OC	0.3	2.4	-6.6	19.1	-2.3	-27.4
CCCc1cc(=O)n2[nH]c(-c3ccc(C)cc3)cc2n1	-0.8	-1.7	-16.9	68.7*	-10.6	-5.3
OCc1ccccc1OCc1ccccc1	0.1	1.8	-3.8	x	-1.8	x
CCN(CC)S(=O)(=O)c1ccc(O)c(NC(=O)c2cc(-c3cc(OC)c(OC)c(OC)c3)nc3ccccc23)c1	x	x	x	2.3	x	17.0*
Cc1ccc(CSc2ccc(-c3cccs3)nn2)cc1	-0.7	-2.2	-8.1	6.3	-4.5	14.1*
Cc1cc2c(c(=O)o1)[C@@]1(C(=O)N(C)c3cccc(Br)c31)C1=C(CCCC1=O)O2	0.5	0.3	-7.2	x	-0.1	x
Cc1[nH]c(=O)[nH]c(=O)c1CCSSCCc1c(C)[nH]c(=O)[nH]c1=O	0.5	0.5	-6.4	x	-5.2	x
SMILES	KLK7 zymogen act	rCAG RNA binder	ADAM10 inh	AHR act	ADAM17 inh	GRIN3A LBD mod
Cc1ccc(C(=O)c2nocc2C(=O)c2cccs2)cc1	0.2	1.1	-3.5	3.1	-4.1	15.8*
Cc1ccc(CN=c2c([N+](=O)[O-])nn(-c3ccc4c(c3)OCCO4)n2O)cc1	0.4	-3.3	7.7	16.2	1.3	13.0*
CCN(CC)Cc1c(C(=O)N/N=C/c2cccc(OCc3cccc(Cl)c3)c2)nnn1-c1nonc1N	1.6	4.6	0.4	2.3	-0.8	12.5*
Cc1cc(/C=C2/NC(=O)N(Cc3ccccc3F)C2=O)c(C)n1C	0.5	12.1	-24.9	76.5*	-9.1	-0.3
CC1=Nc2ccccc2/C1=C/c1sc(=N)n(-c2nccs2)c1O	x	x	x	73.3*	x	1.5
CC1CCCCN1S(=O)(=O)c1ccc(C(=O)Nc2ccccc2-c2nc3ccccc3[nH]2)cc1 (stereo not drawn)	0.8	7.2	-8.4	2.9	-1.3	30.2*
COc1ccc(OC)c(CCNC(=O)c2ccccc2NC(=O)C2=C(C)OCCS2)c1	0.4	-2.6	10.8	14.4	-0.2	1.5
Cc1ccc(Cn2c(C(CO)Nc3nc(-c4ccc(F)cc4)cs3)nc3ccccc32)cc1 (stereo not drawn)	0.5	4.3	-0.2	8.5	0.9	18.7*
Cc1ccc(NCN2C(=O)C(=O)c3ccccc32)nc1	-0.4	0.3	-13.6	4.0	-6.8	13.1*
CCOc1ccccc1Oc1cn[nH]c1-c1ccc(O)cc1O	-0.3	5.2	1.0	29.5	-1.4	5.5
CC(OC(=O)CCCN=C1NS(=O)(=O)c2ccccc21)C(=O)N(C)c1ccccc1 (stereo not drawn)	-1.1	-7.9	4.2	6.6	-4.0	0.8
Oc1ccc(/C=N/N2CCN(C3c4ccccc4-c4ccccc43)CC2)c(O)c1	-0.2	10.0	-7.3	18.3	-1.6	11.0*
Cc1[nH]c2ccccc2c1/C=N/NC(=O)c1cc(-c2cccs2)[nH]n1	0.6	29.6	-8.6	45.6	-2.1	21.0*
O=C(Nc1ccccc1-c1nc2ccccc2[nH]1)c1ccc(N2C(=O)CCC2=O)cc1	0.3	7.3	-12.3	49.5*	-1.6	8.9
COCCn1c(=NC(=O)C2COc3ccccc3O2)sc2cc(S(N)(=O)=O)ccc21 (stereo not drawn)	-0.1	7.1	4.2	1.5	2.7	17.1*
O=C(COc1ccccc1F)c1ccc(O)cc1O	0.7	-0.1	-3.7	-3.0	-1.8	1.0
Cc1ccc(-c2nnc(-c3cccc(Br)c3)o2)cc1	-1.0	1.8	-1.5	23.0	-4.4	0.1
COc1ccc(/C(C)=N/NC(=O)CNC(=O)c2cccs2)cc1	0.0	2.2	1.8	15.1	-3.7	1.5
COc1ccc(/C=N/c2c(-c3ccc(OC)cc3)nc3n2CCS3)cc1	-0.1	7.2	-25.8	-1.1	-2.6	-31.7
CCOC(=O)[C@@H]1[C@H]2COc3cc(OC)ccc3[C@@H]2N2C(=O)N(c3cccc(F)c3)C(=O)[C@@]12C	-0.5	0.3	10.3	50.5*	-2.7	-0.8
COc1ccc(OC)c(NC(=O)c2cc(-c3ccc(C)cc3O)n[nH]2)c1	-0.3	1.5	0.0	-3.4	0.3	27.7*
